Read-out in assay [1]: Cyclin D1 (CCND1), CCND1 (gene 595)
Description: LTEA_HepaRG_CCND1: Life Technologies and Expression Analysis (LTEA) Assay for Cyclin D1 (CCND1) using HepaRG (AID 2283451). The note with it: mRNA level, 48 h; actives raise or lower the signal. The method, boiled down:
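Differentiated human HepaRG cells in serum-free induction medium were exposed 48 h to eight half-log concentrations up to 100 uM in 0.5% DMSO; mRNA quantified by TaqMan qRT-PCR, normalized to ACTB, GAPDH, POLR2A, fitted bidirectionally versus DMSO.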

Read-out in assay [2]: catalase (CAT), CAT (gene 847)
Description: LTEA_HepaRG_CAT: Life Technologies and Expression Analysis (LTEA) Assay for catalase (CAT) using HepaRG (AID 2283452). The note with it: mRNA level, 48 h; actives raise or lower the signal. A digest of the protocol: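 HepaRG cells in serum-free induction medium, 0.5% DMSO vehicle, exposed 48 h in duplicate over 8 half-log concentrations from 100 uM. CAT mRNA measured by qRT-PCR, normalized to ACTB, GAPDH, POLR2A; bidirectional fit versus DMSO.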

Read-out in assay [3]: flavin-containing dimethylaniline monooxygenases 3 (FMO3), FMO3 (gene 2328)
Description: LTEA_HepaRG_FMO3: Life Technologies and Expression Analysis (LTEA) Assay for flavin-containing dimethylaniline monooxygenases 3 (FMO3) using HepaRG (AID 2283453). The note with it: mRNA level, 48 h; actives raise or lower the signal. The method, boiled down: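 Differentiated HepaRG cells in serum-free induction medium, exposed 48 h in duplicate to 8 half-log concentrations up to 100 uM in 0.5% DMSO. FMO3 mRNA by qRT-PCR, normalized to ACTB, GAPDH, POLR2A; bidirectional fit vs DMSO.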

Read-out in assay [4]: Cytochrome P450 (CYP1A1), CYP1A1 (gene 1543)
Description: LTEA_HepaRG_CYP1A1: Life Technologies and Expression Analysis (LTEA) Assay for Cytochrome P450 (CYP1A1) using HepaRG (AID 2283454). The note with it: mRNA level, 48 h; actives raise or lower the signal. A digest of the protocol: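 Differentiated HepaRG cells in serum-free induction medium were exposed in duplicate for 48 h to eight half-log concentrations up to 100 uM in 0.5% DMSO. CYP1A1 mRNA was quantified by TaqMan qRT-PCR, normalized to ACTB, GAPDH and POLR2A.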

Read-out in assay [5]: CFLAR gene, CFLAR (gene 8837)
Description: LTEA_HepaRG_CFLAR: Life Technologies and Expression Analysis (LTEA) Assay for CFLAR gene using HepaRG (AID 2283455). Particulars: mRNA level, 48 h; actives raise or lower the signal. The method, boiled down: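 Differentiated HepaRG cells in serum-free induction medium were exposed 48 h in duplicate to eight half-log concentrations up to 100 uM in 0.5% DMSO; mRNA measured by TaqMan qRT-PCR, normalized to ACTB, GAPDH, POLR2A; bidirectional fitting versus DMSO.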

Read-out in assay [6]: Forkhead box O1 (FOXO1), FOXO1 (gene 2308)
Description: LTEA_HepaRG_FOXO1: Life Technologies and Expression Analysis (LTEA) Assay for Forkhead box O1 (FOXO1) using HepaRG (AID 2283456). The note with it: mRNA level, 48 h; actives raise or lower the signal. A digest of the protocol: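 Differentiated HepaRG cells, in serum-free induction medium with 0.5% DMSO, exposed 48 h in duplicate to 8-point half-log series from 100 uM. FOXO1 mRNA measured by TaqMan qRT-PCR, normalized to ACTB, GAPDH, POLR2A; bidirectional fit versus DMSO.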

The nature of assay [7]: CEETOX_H295R_TESTO: CeeTox H295R High-throughput Steroidogenesis Assay for Testosterone (TESTO) (AID 2283457). Particulars: actives raise or lower the signal. A digest of the protocol: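 H295R human adrenal cells in DMEM/F12 with ITS+ and Nu-Serum, exposed to chemicals for 48 h. Testosterone in medium measured by MTBE extraction, reverse-phase HPLC-MS/MS; bidirectional fit versus DMSO baseline. MTT viability checked in same wells.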

Read-out in assay [8]: Forkhead box O3 (FOXO3), FOXO3 (gene 2309)
Description: LTEA_HepaRG_FOXO3: Life Technologies and Expression Analysis (LTEA) Assay for Forkhead box O3 (FOXO3) using HepaRG (AID 2283459). The note with it: mRNA level, 48 h; actives raise or lower the signal. A digest of the protocol: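 Differentiated human HepaRG cells, 48 h post-plating, exposed in duplicate for 48 h in serum-free induction medium; 8-point half-log series from 100 uM in 0.5% DMSO. FOXO3 mRNA by TaqMan qRT-PCR, normalized to ACTB/GAPDH/POLR2A; bidirectional fit versus DMSO.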

Read-out in assay [9]: ABC Transporter (ABCB1), ABCB1 (gene 5243)
Description: LTEA_HepaRG_ABCB1: Life Technologies and Expression Analysis (LTEA) Assay for ABC Transporter (ABCB1) using HepaRG (AID 2283460). The note with it: mRNA level, 48 h; actives raise or lower the signal. A digest of the protocol:
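HepaRG cells exposed in duplicate for 48 h in serum-free induction medium to eight half-log concentrations up to 100 uM in 0.5% DMSO. ABCB1 mRNA quantified by qRT-PCR, normalised to ACTB, GAPDH and POLR2A; fitted bidirectionally versus DMSO.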

Read-out in assay [10]: ABC Transporter (ABCC3), ABCC3 (gene 8714)
Description: LTEA_HepaRG_ABCC3: Life Technologies and Expression Analysis (LTEA) Assay for ABC Transporter (ABCC3) using HepaRG (AID 2283462). Particulars: mRNA level, 48 h; actives raise or lower the signal. The method, boiled down: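 HepaRG cells in serum-free induction medium were exposed for 48 h in duplicate to 8-point half-log concentrations topping at 100 uM in 0.5% DMSO. ABCC3 mRNA was measured by qRT-PCR normalized to ACTB, GAPDH and POLR2A, with bidirectional fitting versus DMSO.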

Read-out in assay [11]: ABC Transporter (ABCB11), ABCB11 (gene 8647)
Description: LTEA_HepaRG_ABCB11: Life Technologies and Expression Analysis (LTEA) Assay for ABC Transporter (ABCB11) using HepaRG (AID 2283463). The note with it: mRNA level, 48 h; actives raise or lower the signal. A digest of the protocol:
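Differentiated human HepaRG cells in serum-free induction medium, dosed in duplicate for 48 h. Eight-point half-log series from 100 uM in 0.5% DMSO; ABCB11 mRNA by qRT-PCR, normalized to ACTB, GAPDH, POLR2A, fitted bidirectionally versus DMSO.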

Read-out in assay [12]: ABC Transporter (ABCC2), ABCC2 (gene 1244)
Description: LTEA_HepaRG_ABCC2: Life Technologies and Expression Analysis (LTEA) Assay for ABC Transporter (ABCC2) using HepaRG (AID 2283464). Particulars: mRNA level, 48 h; actives raise or lower the signal. A digest of the protocol:
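HepaRG cells were plated 48 h, switched to serum-free induction medium, then exposed in duplicate for 48 h to 8 concentrations (top 100 uM, half-log steps, 0.5% DMSO). ABCC2 mRNA was measured by qRT-PCR normalized to ACTB/GAPDH/POLR2A; bidirectional fitting versus DMSO.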

Read-out in assay [13]: Broad substrate specificity ATP-binding cassette transporter ABCG2 (Homo sapiens) (UniProt Q9UNQ0)
Description: LTEA_HepaRG_ABCG2: Life Technologies and Expression Analysis (LTEA) Assay for ABC Transporter (ABCG2) using HepaRG (AID 2283465). The note with it: mRNA level, 48 h; actives raise or lower the signal. The method, boiled down:
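Differentiated HepaRG cells were exposed for 48 h in serum-free induction medium to 8 half-log concentrations, top 100 uM, in 0.5% DMSO. ABCG2 mRNA was measured by qRT-PCR, normalized to ACTB, GAPDH and POLR2A, with bidirectional fitting versus DMSO.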

Read-out in assay [14]: ATP-citrate lyase (ACLY), ACLY (gene 47)
Description: LTEA_HepaRG_ACLY: Life Technologies and Expression Analysis (LTEA) Assay for ATP-citrate lyase (ACLY) using HepaRG (AID 2283466). The note with it: mRNA level, 48 h; actives raise or lower the signal. A digest of the protocol: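 Differentiated HepaRG cells exposed 48 h in serum-free induction medium to eight half-log concentrations up to 100 uM in 0.5% DMSO, duplicates. Transcript measured by Fluidigm TaqMan qRT-PCR, normalized to ACTB, GAPDH, POLR2A; bidirectional fit versus DMSO.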

Read-out in assay [15]: Peroxisomal acyl-coenzyme A oxidase 1 (ACOX1) gene, ACOX1 (gene 51)
Description: LTEA_HepaRG_ACOX1: Life Technologies and Expression Analysis (LTEA) Assay for Peroxisomal acyl-coenzyme A oxidase 1 (ACOX1) gene using HepaRG (AID 2283467). Particulars: mRNA level, 48 h; actives raise or lower the signal. A digest of the protocol:
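HepaRG cells, plated 48 h then switched to serum-free induction medium, were exposed in duplicate for 48 h to 8-point half-log concentrations up to 100 uM in 0.5% DMSO. ACOX1 mRNA was measured by qRT-PCR, normalized to ACTB/GAPDH/POLR2A, and fitted bidirectionally versus DMSO.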

Read-out in assay [16]: Alkaline Phosphatase, Placental (ALPP) gene, ALPP (gene 250)
Description: LTEA_HepaRG_ALPP: Life Technologies and Expression Analysis (LTEA) Assay for Alkaline Phosphatase, Placental (ALPP) gene using HepaRG (AID 2283468). Particulars: mRNA level, 48 h; actives raise or lower the signal. The method, boiled down: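 Differentiated human HepaRG cells were plated and cultured 48 h, then exposed in duplicate for 48 h in serum-free induction medium to eight half-log concentrations from 100 uM in 0.5% DMSO. ALPP mRNA was measured by TaqMan qRT-PCR, normalized to ACTB, GAPDH, POLR2A.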

Read-out in assay [17]: Bcl-2 (BAD) gene, BAD (gene 572)
Description: LTEA_HepaRG_BAD: Life Technologies and Expression Analysis (LTEA) Assay for Bcl-2 (BAD) gene using HepaRG (AID 2283469). The note with it: mRNA level, 48 h; actives raise or lower the signal. The method, boiled down:
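Differentiated HepaRG cells were exposed in duplicate in 0.5% DMSO for 48 h to eight-point half-log concentrations up to 100 uM. BAD mRNA was measured by Fluidigm TaqMan qRT-PCR, normalized to ACTB, GAPDH and POLR2A, and fitted bidirectionally against DMSO.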

Read-out in assay [18]: Bcl-2 (BAX) gene, BAX (gene 581)
Description: LTEA_HepaRG_BAX: Life Technologies and Expression Analysis (LTEA) Assay for Bcl-2 (BAX) gene using HepaRG (AID 2283470). Particulars: mRNA level, 48 h; actives raise or lower the signal. A digest of the protocol: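 HepaRG (human liver), 48 h exposure, duplicate wells. 8-pt curve, half-log from 100 uM, 0.5% DMSO. BAX transcript by TaqMan qRT-PCR; ACTB/GAPDH/POLR2A normalization; gain or loss vs DMSO baseline.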

Read-out in assay [19]: growth arrest and DNA damage 45 (GADD45A), GADD45A (gene 1647)
Description: LTEA_HepaRG_GADD45A: Life Technologies and Expression Analysis (LTEA) Assay for growth arrest and DNA damage 45 (GADD45A) using HepaRG (AID 2283458). Particulars: mRNA level, 48 h; actives raise or lower the signal. A digest of the protocol: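 Cells plated and cultured 48 h, switched to serum-free induction medium, then dosed for 48 h (100 uM top, half-log dilutions, 0.5% DMSO). RNA was isolated and transcript measured by Fluidigm qRT-PCR.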

Read-out in assay [20]: growth arrest and DNA damage 45 (GADD45B), GADD45B (gene 4616)
Description: LTEA_HepaRG_GADD45B: Life Technologies and Expression Analysis (LTEA) Assay for growth arrest and DNA damage 45 (GADD45B) using HepaRG (AID 2283461). Particulars: mRNA level, 48 h; actives raise or lower the signal. A digest of the protocol: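 Differentiated HepaRG cells, plated 48 h then switched to serum-free induction medium, were exposed 48 h in duplicate to eight half-log concentrations from 100 uM in 0.5% DMSO; mRNA quantified by qRT-PCR, normalized to ACTB/GAPDH/POLR2A, bidirectional fit versus DMSO.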

What is called AC50 is the midpoint of the concentration-response curve, whichever way the signal moves.

Calls of active or inactive are those of the source. How the source made its calls: active means hit-call score of the fitted dose curve at least 0.9, where 1 is the maximum; inactive means score below 0.9.

Sequence of Broad substrate specificity ATP-binding cassette transporter ABCG2 (Homo sapiens) (Q9UNQ0 whole entry, looked up): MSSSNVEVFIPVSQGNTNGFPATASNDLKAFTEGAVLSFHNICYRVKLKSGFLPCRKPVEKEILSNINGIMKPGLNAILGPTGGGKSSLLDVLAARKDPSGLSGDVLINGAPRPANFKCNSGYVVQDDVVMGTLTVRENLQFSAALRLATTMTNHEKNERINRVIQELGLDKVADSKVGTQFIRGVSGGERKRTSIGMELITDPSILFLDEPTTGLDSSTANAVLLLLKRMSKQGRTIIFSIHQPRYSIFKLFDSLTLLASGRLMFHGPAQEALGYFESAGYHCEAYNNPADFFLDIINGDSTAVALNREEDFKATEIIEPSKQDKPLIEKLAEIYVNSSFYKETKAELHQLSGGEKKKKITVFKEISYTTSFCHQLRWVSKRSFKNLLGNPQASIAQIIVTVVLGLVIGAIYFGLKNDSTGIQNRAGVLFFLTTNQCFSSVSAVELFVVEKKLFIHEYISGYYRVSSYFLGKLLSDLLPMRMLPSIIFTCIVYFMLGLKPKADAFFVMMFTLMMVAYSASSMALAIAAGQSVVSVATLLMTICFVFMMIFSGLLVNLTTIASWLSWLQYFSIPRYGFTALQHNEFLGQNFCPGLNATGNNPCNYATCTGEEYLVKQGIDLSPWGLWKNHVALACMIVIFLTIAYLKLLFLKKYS

Consider `Cc1cc(N=Nc2ccccc2C)ccc1N`, for which the AC50 in assay [1] is 39.2 µM (active); in [2] it was 3.32 µM (active); in [3], 4.86 µM (active); in [4] it was 1.05 µM (active); in assay [5], 2.75 µM (active); in assay [6] it was 12.5 µM (active). Moreover, the AC50 in assay [8] was 5.56 µM (active); in [9] it was 5.45 µM (active); in assay [10], 13 µM (active); in assay [11] it was 4.58 µM (active); in [12], 3.17 µM (active); in assay [14], 0.387 µM (active). For the same molecule, the half-maximal activity concentration (AC50) in assay [15] was 2.57 µM (active); in assay [16], 12.6 µM (active); in [18], 1.99 µM (active). Moreover, the molecule was classed as inactive in assay [7], in [13] and in [17].

As to `CN(C)c1ccccc1`, the outcome in [1], in assay [2], in assay [3], in [5], in assay [6] and in assay [19] was inactive. In addition, the molecule was classed as inactive in [8], in assay [9], in [20], in assay [10], in [11] and in [12]. In addition, the molecule was called inactive in [13], in [14], in [15], in assay [16], in [17] and in assay [18]. Besides, the half-maximal activity concentration (AC50) in assay [4] was 63.3 µM (active).

For `Nc1cc(Cl)cc(C(=O)O)c1Cl`, the molecule was classed as inactive in assay [1], in assay [2], in assay [3], in assay [5], in assay [6] and in [19]. Moreover, the molecule was classed as inactive in [8], in [9], in [20], in assay [11], in assay [12] and in assay [13]. Also, the molecule was called inactive in [14], in assay [15], in assay [16], in assay [17] and in assay [18]. Moreover, in [4], the AC50 is 63.4 µM (active).

Source of the values: PubChem BioAssay (EPA / NIEHS).
